Assay outcomes as filed in PubChem.
Shown are actives, neighbours in structure and some others; about 19% of the full set was active somewhere.
HT1080NT lethal: kills 2HG-producing HT-1080-NT fibrosarcoma cells; HT-1080-NT fibrosarcoma viability, CellTiter-Glo ATP luminescence, 48 h; Potency, µM (titrated, usually from 46.1 µM), usual class: cytotoxic; 360,000 tested, 1.6% active; AID 686970;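 also: NT is the 2HG producing partner of a matched IDH1 knockdown line; nearly all actives have a fitted effect of over 55% in size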
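Viability by CellTiter-Glo luminescence after 48 h compound exposure at 37C of HT-1080-NT cells (750/well, RPMI, 5% FBS). % activity scaled between DMSO wells and medium-only wells, then curve-fitted and categorized by curve class.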
DT40 TDP1 CPT: DT40-hTDP1 cell growth loss with CPT; chicken DT40 Tdp1-/-;hTDP1 cells + 20 nM CPT, ATP luminescence, 48 h; Potency, µM (doses to about 46.2 µM), usual class: inhibitors; 420,000 tested, 12% active; also: nearly all actives have a fitted effect of over 55% in size
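Chicken DT40 Tdp1-/- cells complemented with human TDP1, 400 cells/well, exposed to compounds plus 20 nM camptothecin for at least 48 h at 37 C; viability read as ATP content by CellTiter-Glo luminescence.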
HT1080 IDH1KD tx: HT-1080 IDH1 knockdown cell toxicity (counter line) | HT-1080 IDH1 knockdown viability, ATP luminescence, 48 h | Potency, µM (doses to about 46.1 µM), hits mostly cytotoxic | 360,000 tested, 2% active | AID 686971
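IDH1KD HT-1080 cells, 750/well, RPMI + 5% FBS; compound pinned after 2 h settling; 48 h, 37 °C; CellTiter-Glo luminescence; % activity normalised to DMSO and no-cell wells; curves fitted, classed by r2 and efficacy.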
TDP1 cell noCPT: qHTS for Inhibitors of human tyrosyl-DNA phosphodiesterase 1 (TDP1): qHTS in cells in absence of CPT | DT40 Tdp1-/- hTDP1 cells, no CPT, ATP luminescence, 48 h | Potency, µM (doses to about 46.2 µM), most hits filed as inhibitors | 420,000 tested, 15% active | AID 686978, 2013; also: nearly all actives have a fitted effect of over 55% in size
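Camptothecin absent (DMSO only). Human TDP1-complemented DT40 knockout cells, 400 cells/well, 37 °C for minimum 48 hr; ATP measured via CellTiter-Glo, 30 min dark incubation, luminescence.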
IL-1B inflam inh: blocks inflammasome-driven IL-1 beta release; 360,000 tested, 4.7% active; THP-1 LPS/ATP IL-1B secretion, AlphaLISA, 16 h; stronger effect = lower value; activity change, % at 57.5 µM; in the data active = activity change below about -50%; inconclusive = mostly about -30% to -49%
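THP-1 cells pretreated 1 hr with compounds (up to 57.5 uM final), then stimulated with LPS (250 ng/mL final) plus ATP (1.25 mM final); secreted IL-1B measured by AlphaLISA after 16 hr, decreased signal indicating inhibition.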
A number is an active result; – = inactive; ? = inconclusive; · = no result given; [ ] = dose if it differs, or a comment. Unless noted, calls follow the shape of the dose curve; as a rule, active = well fitted curve in the direction sought with a large enough effect; inconclusive = small, poorly fitted or top-dose-only effect, or another doubt; inactive = no such curve, though single readings can be large; an effect the other way counts as inactive or inconclusive.

SMILES	HT1080NT lethal	DT40 TDP1 CPT	HT1080 IDH1KD tx	TDP1 cell noCPT	IL-1B inflam inh
COCCn1c(SCC(=O)Nc2ccccc2)nc2c(oc3ccccc32)c1=O	–	–	–	?	–
CC(=O)Nc1ccc(S(=O)(=O)Nc2cccc(S(=O)(=O)N(C)c3ccccc3)c2)cc1	–	?	–	?	–
COc1ccccc1-c1nnc(NC(=O)c2ccc3c(c2)OCO3)s1	–	2.31µM	?	2.06µM	–
Oc1ccccc1N1CCN(Cc2ncc(-c3ccccc3)o2)CC1	–	–	–	–	-52.8
Cc1cc(/C([O-])=C(/C(=S)Nc2ccc(F)cc2)[n+]2ccccc2)c(C)n1-c1ccc(F)cc1	–	·	–	·	–
O=C1C=C(c2ccc(CO)cc2)C[C@@H](c2ccc3c(c2)OCO3)C1	–	?	–	?	?
CSc1cccc(NC(=S)N2CCC(N(C)C3CCCC3)CC2)c1	–	–	–	–	–
CCOc1ccc2nc(NC(=O)c3ccco3)sc2c1	21µM	?	18µM	?	–
Cc1cccc(OCC(O)CN2CCNCC2)c1 (configuration not stated)	–	–	–	–	–
Cc1ccc(NC(=O)CC2Nc3cccc4cccc(c34)NC2=O)cc1 (configuration not stated)	·	?	·	6.5µM	·
C[C@H]1CN([C@@H](C)CO)C(=O)Cc2cc(NC(=O)C3CC3)ccc2O[C@H]1CN(C)Cc1ccc(Oc2ccccc2)cc1	?	?	–	?	-72
O=C(NC(CO)c1ccccc1)c1ccco1 (configuration not stated)	–	–	–	–	–
CCCNC(=O)CSc1nnc(-c2ccco2)n1C	–	23µM	?	13µM	–
CNC(=O)CN(Cc1ccccc1)S(=O)(=O)c1ccc(Cl)cc1	–	–	–	–	–
COc1ccc(-c2nn3c(-c4ccccn4)nnc3s2)cc1OC	–	?	–	–	-51
CSc1ncc(Cl)c(C(=O)Nc2cccc(C)c2)n1	–	–	–	–	–
Cc1cc(CN(C)C(=O)c2cc(COc3ccc4ncccc4c3)on2)on1	–	7.3µM	?	6.5µM	–
COc1ccc(N2CCN(c3ncnc4sc(C(=O)NCC5CCCO5)c(C)c34)CC2)cc1 (configuration not stated)	–	?	–	23µM	–
CCOCc1c(C(=O)NCC(c2ccco2)N2CCCC2)oc2ccccc12 (configuration not stated)	–	23.1µM	–	?	–
O=C(NC(c1ccc(-c2ccccc2)cc1)c1cnccn1)C1CCN(Cc2ccc3c(c2)OCO3)CC1 (configuration not stated)	13µM	5.8µM	10.3µM	5.17µM	–
COc1ccc(Cn2c(=O)c3[nH]cnc3n(-c3ccccc3C)c2=O)cc1	12µM	3.7µM	12µM	5.2µM	–
Cc1ccc(C(=O)N2CCN(S(=O)(=O)c3ccc(C)cc3)CC2)cc1	–	–	–	–	–
CCOC(=O)C(NC(C)=O)C(O)c1ccc([N+](=O)[O-])cc1 (configuration not stated)	–	–	–	–	–
O=[N+]([O-])c1ccc(C=CC=Cc2ccccc2)cc1	–	–	–	?	–
Cc1cc(C)c2c(CCl)cc(=O)oc2c1	?	0.92µM	1.3µM	0.92µM	·
